In ChEMBL document CHEMBL1961873, “Compounds: GSK PKIS; Assays: Nanosyn kinase panel” (2012):

How the values were obtained:
[1] = biological target: Sphingosine kinase 1 (Homo sapiens) (UniProt Q9NYA1); settings: at 1 µM;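 note: mean SPHK1 inhibition value reported from the GSK PKIS kinase panel screen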
[2] = biological target: T1, Sphingosine kinase 2 (Homo sapiens) (UniProt Q9NRA0); settings: at 0.1 µM
T1 sequence (whole entry): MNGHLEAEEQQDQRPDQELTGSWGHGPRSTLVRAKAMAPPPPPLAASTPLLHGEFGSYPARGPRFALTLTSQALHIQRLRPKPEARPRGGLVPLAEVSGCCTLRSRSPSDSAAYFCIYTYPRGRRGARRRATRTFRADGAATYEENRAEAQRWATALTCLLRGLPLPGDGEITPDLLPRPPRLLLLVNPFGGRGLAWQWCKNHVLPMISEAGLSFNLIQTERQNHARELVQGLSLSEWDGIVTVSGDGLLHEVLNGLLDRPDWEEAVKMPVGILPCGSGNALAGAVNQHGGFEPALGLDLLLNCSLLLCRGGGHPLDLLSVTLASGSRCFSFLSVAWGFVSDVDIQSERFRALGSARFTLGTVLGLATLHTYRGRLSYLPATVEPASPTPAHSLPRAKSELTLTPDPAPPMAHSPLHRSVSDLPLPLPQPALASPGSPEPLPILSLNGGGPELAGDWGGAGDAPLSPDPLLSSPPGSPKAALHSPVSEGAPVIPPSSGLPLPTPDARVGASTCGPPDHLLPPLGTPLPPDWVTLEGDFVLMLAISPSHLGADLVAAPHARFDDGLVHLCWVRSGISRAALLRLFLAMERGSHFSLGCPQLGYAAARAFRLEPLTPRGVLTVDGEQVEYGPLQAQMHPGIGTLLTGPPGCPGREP

[3] = biological target: T1, Sphingosine kinase 2 (Homo sapiens); settings: at 1 µM
[4] = biological target: Casein kinase II subunit alpha (Homo sapiens) (UniProt P68400); settings: at 0.1 µM
[5] = biological target: Casein kinase II subunit alpha (Homo sapiens) (UniProt P68400); settings: at 1 µM
[6] = biological target: T2, Inhibitor of nuclear factor kappa-B kinase subunit alpha (Homo sapiens) (UniProt O15111); settings: at 0.1 µM
T2 sequence (whole entry): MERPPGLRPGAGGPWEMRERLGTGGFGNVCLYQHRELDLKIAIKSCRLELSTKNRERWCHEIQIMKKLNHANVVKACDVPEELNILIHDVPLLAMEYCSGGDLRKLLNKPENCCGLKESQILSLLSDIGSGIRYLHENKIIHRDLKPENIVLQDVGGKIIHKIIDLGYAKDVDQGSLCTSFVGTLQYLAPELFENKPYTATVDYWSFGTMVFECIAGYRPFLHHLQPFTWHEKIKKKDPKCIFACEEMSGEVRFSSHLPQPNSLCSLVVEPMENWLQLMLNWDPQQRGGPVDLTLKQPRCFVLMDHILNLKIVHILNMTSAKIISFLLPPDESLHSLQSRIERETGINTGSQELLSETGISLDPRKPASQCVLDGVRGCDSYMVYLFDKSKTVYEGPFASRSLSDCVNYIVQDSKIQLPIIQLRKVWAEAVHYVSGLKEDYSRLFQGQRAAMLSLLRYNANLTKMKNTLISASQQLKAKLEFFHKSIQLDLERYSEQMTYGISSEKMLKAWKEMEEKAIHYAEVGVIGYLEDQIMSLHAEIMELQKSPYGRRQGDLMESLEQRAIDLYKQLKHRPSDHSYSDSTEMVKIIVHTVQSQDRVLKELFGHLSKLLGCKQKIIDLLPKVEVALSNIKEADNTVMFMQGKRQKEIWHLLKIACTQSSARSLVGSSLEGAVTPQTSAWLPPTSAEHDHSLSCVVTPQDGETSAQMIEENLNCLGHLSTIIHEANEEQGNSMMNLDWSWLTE

[7] = biological target: T2, Inhibitor of nuclear factor kappa-B kinase subunit alpha (Homo sapiens); settings: at 1 µM
[8] = biological target: T3, Inhibitor of nuclear factor kappa-B kinase subunit beta (Homo sapiens) (UniProt O14920); settings: at 0.1 µM
T3 sequence (whole entry): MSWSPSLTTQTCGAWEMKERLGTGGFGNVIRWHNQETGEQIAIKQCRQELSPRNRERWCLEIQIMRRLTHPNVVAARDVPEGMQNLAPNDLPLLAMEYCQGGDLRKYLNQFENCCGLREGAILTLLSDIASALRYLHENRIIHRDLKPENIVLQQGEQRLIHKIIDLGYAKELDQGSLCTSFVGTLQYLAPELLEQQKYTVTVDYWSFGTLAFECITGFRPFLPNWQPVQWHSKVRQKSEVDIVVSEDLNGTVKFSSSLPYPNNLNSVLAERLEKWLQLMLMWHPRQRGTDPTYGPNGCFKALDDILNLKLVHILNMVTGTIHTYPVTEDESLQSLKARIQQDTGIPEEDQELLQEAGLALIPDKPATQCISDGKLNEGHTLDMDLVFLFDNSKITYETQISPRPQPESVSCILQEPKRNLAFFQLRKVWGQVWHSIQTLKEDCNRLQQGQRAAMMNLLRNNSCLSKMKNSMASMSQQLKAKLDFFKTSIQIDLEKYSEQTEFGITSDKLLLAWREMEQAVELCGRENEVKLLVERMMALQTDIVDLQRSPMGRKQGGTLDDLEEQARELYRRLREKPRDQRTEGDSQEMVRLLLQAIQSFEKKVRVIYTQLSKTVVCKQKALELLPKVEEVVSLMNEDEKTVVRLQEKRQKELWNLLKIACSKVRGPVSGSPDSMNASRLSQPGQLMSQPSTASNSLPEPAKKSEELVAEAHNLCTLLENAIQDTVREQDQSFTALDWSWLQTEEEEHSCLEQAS

[9] = biological target: T3, Inhibitor of nuclear factor kappa-B kinase subunit beta (Homo sapiens); settings: at 1 µM
[10] = biological target: T4, Inhibitor of nuclear factor kappa-B kinase subunit epsilon (Homo sapiens) (UniProt Q14164); settings: at 0.1 µM
T4 sequence (whole entry): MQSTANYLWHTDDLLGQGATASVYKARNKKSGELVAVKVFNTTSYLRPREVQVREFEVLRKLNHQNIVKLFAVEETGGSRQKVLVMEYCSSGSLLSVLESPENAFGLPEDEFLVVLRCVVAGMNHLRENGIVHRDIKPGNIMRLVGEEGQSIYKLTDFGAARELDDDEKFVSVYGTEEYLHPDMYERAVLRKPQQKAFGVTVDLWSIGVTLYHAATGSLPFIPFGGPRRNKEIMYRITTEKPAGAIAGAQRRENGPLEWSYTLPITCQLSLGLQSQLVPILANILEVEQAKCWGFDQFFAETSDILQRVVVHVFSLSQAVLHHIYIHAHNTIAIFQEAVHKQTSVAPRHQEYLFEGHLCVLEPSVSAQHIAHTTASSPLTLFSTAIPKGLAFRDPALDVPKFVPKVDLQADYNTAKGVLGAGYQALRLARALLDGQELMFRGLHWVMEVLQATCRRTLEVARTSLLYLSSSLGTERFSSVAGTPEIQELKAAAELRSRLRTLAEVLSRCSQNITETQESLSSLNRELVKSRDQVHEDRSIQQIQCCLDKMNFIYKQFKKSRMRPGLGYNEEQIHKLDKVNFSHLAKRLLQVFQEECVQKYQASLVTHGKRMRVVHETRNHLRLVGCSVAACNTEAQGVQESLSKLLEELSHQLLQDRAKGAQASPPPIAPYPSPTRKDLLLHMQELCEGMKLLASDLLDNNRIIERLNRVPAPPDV

[11] = biological target: T4, Inhibitor of nuclear factor kappa-B kinase subunit epsilon (Homo sapiens); settings: at 1 µM
[12] = biological target: T5, Serine/threonine-protein kinase Nek1 (Homo sapiens) (UniProt Q96PY6); settings: at 0.1 µM
T5 sequence (whole entry): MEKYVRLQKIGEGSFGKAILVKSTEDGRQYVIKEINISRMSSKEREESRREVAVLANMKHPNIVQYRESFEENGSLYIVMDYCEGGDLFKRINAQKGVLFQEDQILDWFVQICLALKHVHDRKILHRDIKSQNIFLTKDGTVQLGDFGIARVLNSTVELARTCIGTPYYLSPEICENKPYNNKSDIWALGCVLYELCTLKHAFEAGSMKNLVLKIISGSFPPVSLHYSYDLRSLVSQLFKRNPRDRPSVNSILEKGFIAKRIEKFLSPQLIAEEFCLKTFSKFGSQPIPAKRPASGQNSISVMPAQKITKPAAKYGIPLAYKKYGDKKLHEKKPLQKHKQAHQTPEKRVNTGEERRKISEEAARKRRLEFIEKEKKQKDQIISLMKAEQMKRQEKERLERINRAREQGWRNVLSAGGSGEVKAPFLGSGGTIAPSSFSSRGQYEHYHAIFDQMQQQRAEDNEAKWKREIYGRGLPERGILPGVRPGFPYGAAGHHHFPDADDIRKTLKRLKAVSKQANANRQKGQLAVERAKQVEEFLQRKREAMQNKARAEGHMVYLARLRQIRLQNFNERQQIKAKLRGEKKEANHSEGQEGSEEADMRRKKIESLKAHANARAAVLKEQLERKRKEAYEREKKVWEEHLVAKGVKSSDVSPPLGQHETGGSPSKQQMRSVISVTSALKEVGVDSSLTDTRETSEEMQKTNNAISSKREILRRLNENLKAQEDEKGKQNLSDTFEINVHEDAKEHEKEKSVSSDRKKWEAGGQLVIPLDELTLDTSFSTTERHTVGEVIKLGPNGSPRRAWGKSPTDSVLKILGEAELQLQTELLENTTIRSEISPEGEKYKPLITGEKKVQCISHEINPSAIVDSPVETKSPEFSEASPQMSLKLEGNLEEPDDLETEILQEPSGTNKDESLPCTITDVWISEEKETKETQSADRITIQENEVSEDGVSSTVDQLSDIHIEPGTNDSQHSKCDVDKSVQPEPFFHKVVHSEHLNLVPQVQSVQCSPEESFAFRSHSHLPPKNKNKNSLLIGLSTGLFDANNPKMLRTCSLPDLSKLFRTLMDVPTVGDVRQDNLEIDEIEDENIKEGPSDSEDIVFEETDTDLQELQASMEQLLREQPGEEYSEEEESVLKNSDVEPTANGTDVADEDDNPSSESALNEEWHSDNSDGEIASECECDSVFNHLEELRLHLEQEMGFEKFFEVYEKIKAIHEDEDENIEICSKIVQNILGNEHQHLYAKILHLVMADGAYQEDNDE

[13] = biological target: T5, Serine/threonine-protein kinase Nek1 (Homo sapiens); settings: at 1 µM
[14] = biological target: T6, Serine/threonine-protein kinase Nek2 (Homo sapiens) (UniProt P51955); settings: at 0.1 µM
T6 sequence (whole entry): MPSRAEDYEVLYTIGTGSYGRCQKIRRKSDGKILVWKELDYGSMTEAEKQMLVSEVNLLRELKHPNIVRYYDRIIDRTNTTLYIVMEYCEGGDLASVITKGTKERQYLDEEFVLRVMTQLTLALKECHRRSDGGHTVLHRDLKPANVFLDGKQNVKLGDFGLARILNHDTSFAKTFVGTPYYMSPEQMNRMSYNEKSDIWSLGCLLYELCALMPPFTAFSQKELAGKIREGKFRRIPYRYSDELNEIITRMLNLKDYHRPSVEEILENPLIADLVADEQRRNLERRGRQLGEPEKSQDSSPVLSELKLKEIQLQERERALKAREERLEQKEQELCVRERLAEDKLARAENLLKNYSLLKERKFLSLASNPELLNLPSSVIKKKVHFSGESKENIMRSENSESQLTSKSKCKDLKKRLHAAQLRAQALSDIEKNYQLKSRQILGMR

[15] = biological target: T6, Serine/threonine-protein kinase Nek2 (Homo sapiens); settings: at 1 µM
[16] = biological target: Serine/threonine-protein kinase Nek6 (Homo sapiens) (UniProt Q9HC98); settings: at 0.1 µM
[17] = biological target: Serine/threonine-protein kinase Nek6 (Homo sapiens) (UniProt Q9HC98); settings: at 1 µM
[18] = biological target: Serine/threonine-protein kinase Nek7 (Homo sapiens) (UniProt Q8TDX7); settings: at 0.1 µM
[19] = biological target: Serine/threonine-protein kinase Nek7 (Homo sapiens) (UniProt Q8TDX7); settings: at 1 µM
[20] = biological target: T7, Serine/threonine-protein kinase Nek9 (Homo sapiens) (UniProt Q8TD19); settings: at 0.1 µM;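 note: reported value is the mean percent inhibition of NEK9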
T7 sequence (whole entry): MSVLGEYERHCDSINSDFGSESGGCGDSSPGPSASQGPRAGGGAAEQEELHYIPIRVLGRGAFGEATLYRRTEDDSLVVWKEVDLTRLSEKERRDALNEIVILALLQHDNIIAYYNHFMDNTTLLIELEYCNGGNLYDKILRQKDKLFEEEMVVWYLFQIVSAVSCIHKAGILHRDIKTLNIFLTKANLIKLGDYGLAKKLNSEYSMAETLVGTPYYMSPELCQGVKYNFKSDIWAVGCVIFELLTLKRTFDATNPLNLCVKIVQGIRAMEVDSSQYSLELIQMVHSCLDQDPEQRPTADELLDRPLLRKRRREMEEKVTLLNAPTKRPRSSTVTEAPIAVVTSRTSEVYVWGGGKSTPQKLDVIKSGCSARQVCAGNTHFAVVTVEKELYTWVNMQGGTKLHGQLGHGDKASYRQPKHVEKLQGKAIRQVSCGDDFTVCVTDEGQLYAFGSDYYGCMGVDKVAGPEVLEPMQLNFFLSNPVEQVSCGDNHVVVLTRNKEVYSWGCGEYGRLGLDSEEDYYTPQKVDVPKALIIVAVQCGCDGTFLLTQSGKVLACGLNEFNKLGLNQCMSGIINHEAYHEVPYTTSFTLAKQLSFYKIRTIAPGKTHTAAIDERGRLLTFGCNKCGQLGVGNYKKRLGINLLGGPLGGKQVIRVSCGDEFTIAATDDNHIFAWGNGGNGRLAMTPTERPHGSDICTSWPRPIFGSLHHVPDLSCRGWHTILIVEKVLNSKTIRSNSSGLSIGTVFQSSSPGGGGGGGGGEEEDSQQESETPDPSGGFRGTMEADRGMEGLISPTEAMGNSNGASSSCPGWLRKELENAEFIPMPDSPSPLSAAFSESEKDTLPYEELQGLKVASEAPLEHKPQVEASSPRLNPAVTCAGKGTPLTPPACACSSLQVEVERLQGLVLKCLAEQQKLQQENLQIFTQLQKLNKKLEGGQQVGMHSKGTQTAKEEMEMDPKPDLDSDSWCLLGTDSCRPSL

Serine/threonine-protein kinase Nek6 (Homo sapiens), sequence (Q9HC98 whole entry): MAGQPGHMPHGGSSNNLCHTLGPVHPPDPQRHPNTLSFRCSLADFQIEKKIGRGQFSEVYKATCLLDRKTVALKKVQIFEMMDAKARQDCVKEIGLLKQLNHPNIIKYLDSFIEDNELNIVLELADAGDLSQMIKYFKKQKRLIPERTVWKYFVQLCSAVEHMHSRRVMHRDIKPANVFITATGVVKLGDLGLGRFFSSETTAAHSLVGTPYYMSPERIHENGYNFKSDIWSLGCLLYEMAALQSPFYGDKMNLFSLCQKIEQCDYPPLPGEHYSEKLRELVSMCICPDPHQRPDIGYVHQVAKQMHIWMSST
Casein kinase II subunit alpha (Homo sapiens), sequence (P68400 whole entry, looked up): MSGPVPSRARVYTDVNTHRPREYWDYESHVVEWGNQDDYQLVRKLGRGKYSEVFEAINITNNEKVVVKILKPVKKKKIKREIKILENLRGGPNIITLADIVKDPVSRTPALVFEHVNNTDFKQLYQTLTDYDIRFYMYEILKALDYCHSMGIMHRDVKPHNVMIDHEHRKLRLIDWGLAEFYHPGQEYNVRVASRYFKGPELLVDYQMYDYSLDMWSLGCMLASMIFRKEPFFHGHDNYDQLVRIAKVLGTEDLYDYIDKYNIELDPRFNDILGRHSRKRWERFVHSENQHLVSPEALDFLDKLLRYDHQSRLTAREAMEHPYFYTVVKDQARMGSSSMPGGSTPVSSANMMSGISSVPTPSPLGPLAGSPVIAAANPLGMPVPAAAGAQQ
Serine/threonine-protein kinase Nek7 (Homo sapiens), sequence (Q8TDX7 whole entry, looked up): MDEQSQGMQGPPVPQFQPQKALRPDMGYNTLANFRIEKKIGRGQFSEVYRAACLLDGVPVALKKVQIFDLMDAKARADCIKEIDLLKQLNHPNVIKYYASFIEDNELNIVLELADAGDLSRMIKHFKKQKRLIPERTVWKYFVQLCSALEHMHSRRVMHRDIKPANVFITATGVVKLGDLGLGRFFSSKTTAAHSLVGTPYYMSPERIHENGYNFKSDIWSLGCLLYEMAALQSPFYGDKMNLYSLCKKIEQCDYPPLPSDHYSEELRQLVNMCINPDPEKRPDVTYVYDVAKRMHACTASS
Sphingosine kinase 1 (Homo sapiens), sequence (Q9NYA1 whole entry): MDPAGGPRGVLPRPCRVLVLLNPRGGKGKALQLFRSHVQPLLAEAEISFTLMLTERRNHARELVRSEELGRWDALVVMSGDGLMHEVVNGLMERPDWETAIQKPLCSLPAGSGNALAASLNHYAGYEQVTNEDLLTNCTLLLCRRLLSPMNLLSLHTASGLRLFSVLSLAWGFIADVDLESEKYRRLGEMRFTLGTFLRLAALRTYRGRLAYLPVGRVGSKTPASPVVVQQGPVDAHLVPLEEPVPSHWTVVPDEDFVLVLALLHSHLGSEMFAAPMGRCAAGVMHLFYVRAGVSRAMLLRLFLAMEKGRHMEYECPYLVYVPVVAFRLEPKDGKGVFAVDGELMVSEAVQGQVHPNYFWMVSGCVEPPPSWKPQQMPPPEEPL

For `COc1ccc(-c2nn3ncccc3c2-c2ccnc(Nc3ccc(F)c(F)c3)n2)cc1`, the inhibition [1] was -4.19%, the inhibition [2] was 5.2% and the inhibition [3] was 0%. It also gave an inhibition [4] of 5.76%, an inhibition [5] of 10.5% and an inhibition [6] of 3.55%. For the same compound, the inhibition [7] was 8.81%, the inhibition [8] was 4.66% and the inhibition [9] was 5.58%. It also gave an inhibition [10] of 9.89%, an inhibition [11] of 88.2% and an inhibition [12] of 1.08%. For the same compound, the inhibition [13] was 2.15%, the inhibition [14] was 3.89% and the inhibition [15] was 2.89%. The inhibition [16] was 3.33%, the inhibition [17] was 5.18% and the inhibition [18] was 3.7%. It also gave an inhibition [19] of 4.42% and an inhibition [20] of 7.45%.
